The text below walks through data of PubChem BioAssay (Tox21).

Results filed as inconclusive are left out. A call without a number means that no potency is given here. The source made the active and inactive calls. Calls follow the shape of the full dose curve.
Potency is read from the fitted curve at half-maximal effect.

The nature of the experiment: p53 small molecule agonists, cell-based qHTS assay with rat liver microsomes: qHTS cell viability counter screen (AID 1963580). Also: nearly all actives have a fitted effect of over 45% in size. The note with it: p53RE-bla HCT-116 + rat microsomes, ATP viability, 16 h; series mostly up to 66 µM. An excerpt: National Center for Advancing Translational Sciences [NCATS]
Division of Preclinical Innovation [DPI]
U.S. Environmental Protection Agency [EPA]
National Institutes of Environmental Health Sciences [NIEHS]
National Toxicology Program [NTP]
U.S. Food and Drug Administration [FDA]
p53, a tumor suppressor protein, is activated following cellular insult, including DNA damage and other cellular stresses. The activation of p53 regulates cell fate by inducing DNA repair, cell cycle arrest, apoptosis, or cellular senescence. The activation of p53, therefore, is a good indicator of DNA damage and other cellular stresses. The CellSensor p53RE-bla HCT-116 cell line contains a stably integrated beta-lactamase reporter gene under control of the p53 response elements. The activation of the reporter gene under culture conditions can be detected by fluorescence intensity. This cell line was used to screen the Tox21 10K compound library in the condition of presence of rat liver microsomes and to identify agonists that activate the p53 signaling pathway after in vitro metabolic activation (Ooka et al., Archive of Toxicology 96:1975-1987, 2022). The cytotoxicity of the Tox21 compound library against the p53 RE-bla HCT-116 cell line was tested in parallel by measuring the intra cellular ATP content in the same wells.
Tox21 Assay Protocol Summary:
The p53RE-bla cells were dispensed at 4,000cells/3ul/well in 1536-well black-clear bottom plates. After the assay plates were incubated at 37 C, 5% CO2 incubator for 5 hours, 23 nL of compounds dissolved in DMSO, positive controls or DMSO only was transferred to the assay plate. Following compound addition, 3 uL of rat liver microsomes (Molecular Toxicology, Boone, NC) at final concentration of 0.5 mg/mL and 1uL of B-Nicotinamide adenine dinucleotide 2'-phosphate (NADPH) at final concentration of 0.5 mg/mL were transferred to the assay plate. The plates were incubated at 37 C for 16 hours. 1 uL of LiveBLAzer detection mixture was added to each well and the plates were incubated at room temperature in the dark for 2 h. Fluorescence intensity at 460 and 530 nm emission and 405 nm excitation were measured by an Envision plate reader. For cell viability readout that measures cytotoxicity, 4 ul/well of CellTiter-Glo reagent was added into the assay plates using a Flying Reagent Dispenser. After 30 min incubation at room temperature, the luminescence intensity in the plates was measured using a ViewLux plate reader.
On the technique in general: In qHTS, concentration-response curves come from the screen itself.
`C/C=C1/C(=O)C[C@H]2[C@@H]3CCC4=CC(=O)CC[C@]4(C)[C@H]3CC[C@]12C`: the Potency entry is “inactive”.

On to `Cc1ccc(O)c(C(=O)c2ccccc2)c1`, for which the Potency result is “inactive”.

Consider `Nc1nc(F)nc2c1ncn2[C@@H]1O[C@H](CO)[C@@H](O)[C@@H]1O`, for which the Potency result was “inactive”.

As to `CCN(CCC#N)c1ccc(N=Nc2c(Cl)cc([N+](=O)[O-])cc2Cl)cc1`, the Potency result is “inactive”.

As to `CCCCCCCC/C=C\CCCCCCCC(=O)OCC`, the Potency result was “inactive”.

Consider `CCC(CC)Nc1ccc(C)c(C)c1`, for which the Potency result was “inactive”.

For the molecule `CC(N)=O`, the Potency entry was “inactive”.

As to `CCC(=O)/C=C/c1ccc(OC)cc1`, the Potency result was “inactive”.

`CC[C@H]1O[C@]2(CC[C@@H]1C)C[C@@H]1C[C@@H](C/C=C(\C)C[C@@H](C)/C=C/C=C3\CO[C@@H]4[C@H](O)C(C)=C[C@@H](C(=O)O1)[C@]34O)O2`: the Potency result is “inactive”.

As to `O=C(/C=C/c1ccc(O)c(O)c1)O[C@@H](C(=O)O)[C@@H](OC(=O)/C=C/c1ccc(O)c(O)c1)C(=O)O`, the Potency entry was “inactive”.

In the case of `CCCCN(CCO)CCCC`, the Potency entry is “inactive”.

In the case of `CCCC(=O)O[C@]1(C(=O)CCl)[C@@H](C)C[C@H]2[C@@H]3CCC4=CC(=O)C=C[C@]4(C)[C@@]3(F)C(=O)C[C@@]21C`, the Potency result was “inactive”.

In the case of `CNCC[C@@H](Oc1ccccc1C)c1ccccc1`, the Potency entry was “inactive”.

Consider `CC(C)(C)CC(C)(C)c1ccccc1O`, for which the Potency is 41 µM (active).

Regarding `CO[C@@]1(NC(=O)Cc2cccs2)C(=O)N2C(C(=O)O)=C(COC(N)=O)CS[C@@H]21`, the Potency entry is “inactive”.

For the molecule `C[C@@H]1C[C@H]2[C@@H]3CCC4=CC(=O)C=C[C@]4(C)[C@@]3(F)[C@@H](O)C[C@]2(C)[C@@]1(O)C(=O)COC(=O)c1ccncc1`, the Potency entry is “inactive”.

In the case of `CCCCCCCC/C=C\CCCCCCCC(=O)N(CCO)CCO`, the Potency result is “inactive”.

Turning to `CCOc1ccc(NC(N)=O)cc1`, the Potency result was “inactive”.

On to `CCCCC(CC)COP(=O)(O)O` (stereo not given), for which the Potency entry was “inactive”.

In the case of `O=C(Cl)c1ccc(Cl)cc1Cl`, the Potency entry is “inactive”.

Consider `COc1ccc2c(c1)c1c3n2CCN(C)C3=NCC1`, for which the Potency entry is “inactive”.

As to `NC(Cc1c[nH]c2ccccc12)C(=O)O` (stereo not given), the Potency result is “inactive”.

With `N#C/C(=C1/SC[C@@H](c2ccc(Cl)cc2Cl)S1)n1ccnc1`, the Potency result is “inactive”.

As to `CCCCCCCCCCCCOCCOCCOCCOCCOCCOCCOCCOCCOCCO`, the Potency entry is “inactive”.

As for `C=C(C)C(=O)OCCCCCCCCCC`, the Potency result is “inactive”.

Take `O=S(=O)(Oc1ccc(Cl)cc1)c1ccccc1`: the Potency result is “inactive”.

Consider `CN[C@H]1CC[C@@H](c2ccc(Cl)c(Cl)c2)c2ccc(S(N)(=O)=O)cc21`, for which the Potency entry is “inactive”.

With `C=C[Si]1(C)O[Si](C)(C=C)O[Si](C)(C=C)O[Si](C)(C=C)O1` (stereo not given), the Potency result is “inactive”.

In the case of `CN(C)CC[C@@H](c1ccc(Br)cc1)c1ccccn1`, the Potency entry was “inactive”.

For `O=C(O)c1ccc(O)c(O)c1`, the Potency result is “inactive”.

In the case of `C=C1C(=C/C=C2\CCC[C@]3(C)[C@@H]([C@H](C)/C=C/[C@@H](O)C4CC4)CC[C@@H]23)C[C@@H](O)C[C@@H]1O`, the Potency entry is “inactive”.

For `COCCOC`, the Potency result was “inactive”.

Take `CC(=O)OC1C2(C)CCC(C2)C1(C)C` (stereo not given): the Potency entry was “inactive”.

On to `Brc1ccccc1-c1ccccc1`, for which the Potency entry was “inactive”.

In the case of `N#Cc1ccccc1C#N`, the Potency result is “inactive”.

As for `CC(O)C#CC(C)O` (stereo not given), the Potency result was “inactive”.

For `CCCCCCCCCCCCCCCCCCNC(=O)OC1CCN(C(=O)OC[C@H](COC(=O)N(Cc2cccc[n+]2CC)C(=O)c2ccccc2OC)OC)CC1`, the Potency entry is “inactive”.

With `COc1ccc(-c2cc(=S)ss2)cc1`, the Potency result was “inactive”.

Regarding `O=C1CCC(=O)N1Cl`, the Potency result was “inactive”.

Regarding `C=C(C)C1CC=C(C)C(=O)C1` (stereo not given), the Potency result was “inactive”.
